# From PubChem
# In the library only some 2.6% were active in any assay of this set; here they are far more common.
# PME-1 inh: PME-1 (human) inhibition | inhibition, % at 5.9 µM | recombinant PME-1, FP-Rh probe fluorescence polarization | 0.53% of 320,000 active | AID 2130;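 active = inhibition above the campaign mean of all compounds plus 3 SD, cut at about 26% in these data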;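 note: competitive labeling of PME-1 active site by serine hydrolase directed probe; 0% = PME-1 with DMSO and 100% = wells lacking PME-1 enzyme; inhibitors block probe labeling so polarization falls and inhibition rises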
# Fam108B counter: Fam108B inhibition, counter-screen for RBBP9 inhibitors; inhibition, % at 9.51 µM; 0.33% of 300,000 active; recombinant Fam108B, FP-Rh probe fluorescence polarization;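 active = inhibition above the screen mean inhibition plus 3 SD, computed separately per campaign, cut at about 18% in these data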;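 note: inhibitors lower polarization as less probe binds the enzyme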
# PAD4 inh: inhibitors of human PAD4. AID 485272. Q9UM07. inhibition, % at 6.36 µM. recombinant PAD4, RCA probe fluorescence polarization. 0.41% of 330,000 active;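 active = percent inhibition above a cutoff equal to the mean of all tested compounds plus 3 SD, cut at about 15% in these data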;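 note: 0% = PAD4 with RCA probe and DMSO and 100% = probe without PAD4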
# TCR-CD3 inh: blocks the human TCR-CD3 interaction | TAMRA-labeled TCR probe fluorescence, biochemical | inhibition, % at 9.4 µM | 0.37% of 360,000 active | AID 651800; in the data active = inhibition above about 19%;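 note: recombinant mutant TCR 2C K166C tagged with TAMRA read by polarization; 0% = receptor in buffer alone and 100% = receptor with positive control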
# PRMT1 FP inh: blocks human protein arginine methyltransferase 1. Q99873. recombinant PRMT1, activity-based probe fluorescence polarization. inhibition, % at 2.79 µM. 1.3% of 370,000 active. AID 652257;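 active = inhibition above about 21% made by adding two undisclosed values, limit read from the data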
# SIAE inh: blocks human sialic acid acetylesterase; SIAE FP-Rh probe binding, fluorescence polarization; inhibition, % at 9.66 µM; 0.69% of 370,000 active; Q9HAT2;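 active = inhibition above a cutoff: mean of compounds within the control limits plus 3 SD of those, cut at about 17% in these data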;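 note: 0% = plate median of compound wells and 100% = probe without SIAE protein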
# Target sequence (Q9HAT2 whole entry, looked up): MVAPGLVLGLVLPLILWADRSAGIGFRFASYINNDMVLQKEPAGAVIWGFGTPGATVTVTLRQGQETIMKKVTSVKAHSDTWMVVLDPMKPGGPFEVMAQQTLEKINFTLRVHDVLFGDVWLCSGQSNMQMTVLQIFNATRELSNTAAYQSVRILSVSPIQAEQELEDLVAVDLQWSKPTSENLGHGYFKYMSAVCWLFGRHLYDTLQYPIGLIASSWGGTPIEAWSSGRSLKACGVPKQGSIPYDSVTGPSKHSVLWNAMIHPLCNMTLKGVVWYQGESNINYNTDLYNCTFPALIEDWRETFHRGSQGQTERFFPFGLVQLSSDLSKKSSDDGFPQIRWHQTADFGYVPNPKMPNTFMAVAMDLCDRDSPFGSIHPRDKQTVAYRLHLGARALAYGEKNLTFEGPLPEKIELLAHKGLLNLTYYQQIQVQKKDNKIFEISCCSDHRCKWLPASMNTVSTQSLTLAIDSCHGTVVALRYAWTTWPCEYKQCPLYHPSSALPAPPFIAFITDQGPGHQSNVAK
# SIAE confirm: confirmation of human SIAE inhibitors | shares compounds with SIAE inh | SIAE FP-Rh activity-based probe, fluorescence polarization | inhibition, % at 9.66 µM | 13% of 2,300 active | AID 1117263;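 active = mean inhibition of the replicates above the hit cutoff set in the primary screen, cut at about 17% in these data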;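 note: 0% = SIAE with DMSO and probe and 100% = probe without SIAE; inhibitors lower polarization as more probe stays unbound to SIAE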
# The depositor's hits bear a star; x = no result shown.
SMILES,PME-1 inh,Fam108B counter,PAD4 inh,TCR-CD3 inh,PRMT1 FP inh,SIAE inh,SIAE confirm
COc1cc(C(=O)N/N=C/c2ccc(OC(=O)c3ccccc3)c(OC)c2)ccc1O,x,x,x,1,-2,8,x
S=c1[nH]nc(-c2cc(-c3ccccc3)n[nH]2)n1N=Cc1cccc(Oc2ccccc2)c1,x,x,x,x,9,-7,x
CC(NCc1ccco1)C(=O)N1CCCN(C)CC1 (centres undefined),x,x,x,x,-1,-5,x
COCC#Cc1ccc(CC[C@H]2O[C@H]3CC[C@@H](CO)O[C@H]3C[C@H]2n2cc(C(C)(C)O)nn2)cc1,x,x,x,x,7,-2,x
COc1ccc(Cn2ccc3ccc(-c4ccc5ccn(Cc6ccccc6)c5c4)cc32)cc1,x,x,x,x,-2,-1,x
CCOC(=O)[C@]12CCCCC/C=C\1N(CCc1ccc(Cl)cc1)C(=O)[C@H]2CC(=O)NCc1ccccc1,x,x,x,x,-3,1,x
CC(C)c1ccc(NC(=O)COC(=O)CC2CCCC2)cc1,x,x,-2,-3,3,20*,-1
O=C(O)c1cccc([N+](=O)[O-])c1C(=O)Nc1ccc2ccccc2c1,4,0,-11,-1,4,21*,7
Cc1ccc(-n2c(SCC(=O)c3ccccc3Cl)nnc2-c2cnccn2)cc1,x,x,x,x,-1,-10,x
CCN(C(=O)Cn1nnc(-c2ccncc2)n1)c1ccccc1,x,x,x,x,-4,4,x
O=C(Nc1ccc(S(=O)(=O)NC2=NCCCCC2)cc1)c1ccc(Cl)c([N+](=O)[O-])c1,x,x,-6,4,2,-1,x
COc1ccc(C(=O)Oc2ccc3c(C)cc(=O)oc3c2C(C)=O)cc1,0,0,-1,-2,1,17*,-1
Cc1cnc(C(=O)OCC(=O)N=c2sccn2Cc2ccccc2Cl)cn1,-3,-4,-1,2,1,0,x
COc1ccc2[nH]c(=O)c(CN(Cc3nnnn3Cc3ccco3)C3CCCCC3)cc2c1,2,-2,0,1,2,0,x
CC(=O)Nc1ccc(NC(=O)CSc2nccn2Cc2ccccc2)cc1,-3,-4,2,1,-4,10,x
COC(=O)CSc1nnc(NC(=O)c2ccc3c(c2)OCO3)s1,5,3,-4,18,-1,19*,-2
COc1ccc(S[C@]2(C(=O)N3CCN(c4ncccn4)CC3)CC(=O)N(C(=O)C3CC3)[C@@H]2c2ccc(OC)cc2)cc1,x,x,x,x,-3,-3,x
O=C(Cc1cn(Cc2ccccc2)c2ccccc12)Nc1ccc(Nc2cccnc2)cc1,x,x,x,-8,14,26*,28*
O=C(CSc1nc(C2CC2)nc2ccccc12)N1CCCCC1,-7,-1,4,9,-1,-8,x
O=C(CCc1c[nH]c2ccccc12)NCCc1ccc2c(c1)OCCO2,5,0,-1,-2,7,17*,-2
CCC(C)N1C(=O)CN(C2CCCCCC2)C(=O)C1c1ccccc1F (centres undefined),-6,4,-4,5,-1,19*,-1
C/C(=N\NC(=O)c1cc(-c2ccccc2)nc2ccccc12)c1ccc(Cl)cc1,x,x,x,x,-8,-17,x
Cc1cc(C)nc(/N=C(\N)Nc2ccc3c(c2)OCCO3)n1,-1,4,10,-6,-3,18*,-5
O=C(NCCc1ccccc1)c1ccc(Sc2ccccc2Cl)c([N+](=O)[O-])c1,x,x,x,x,-3,5,x
O=S(=O)(Nc1ccc(Nc2ccccc2)cc1)c1ccc(F)cc1,1,4,-9,-7,5,18*,3
SMILES,PME-1 inh,Fam108B counter,PAD4 inh,TCR-CD3 inh,PRMT1 FP inh,SIAE inh,SIAE confirm
O=C(Nc1cc2c3c(c1)CC(=O)N3CCC2)C1CC1,-1,0,-1,-6,3,20*,-1
Cc1ccc(C(=O)NCC(c2ccco2)N2CCc3ccccc32)cc1 (centres undefined),1,-2,-3,0,-5,21*,3
COC(=O)[C@@]12CCCCC3=C1N(CCC3)C(=O)[C@H]2CC(=O)N1CCCC1,x,x,x,x,2,10,x
O=C(NCCc1c[nH]c2ccccc12)OCc1cn(Cc2cccc(Cl)c2)nn1,x,x,x,x,1,1,x
COc1ccc(N(CC(=O)NC2CCCC2)C(=O)Cn2nnc(-c3ccc(C)o3)n2)cc1,x,x,x,1,16,18*,-2
CN1Cc2c(N3CCOCC3)nc3sc(C#N)c(N)c3c2CC1(C)C,-5,0,9,4,-2,20*,4
CN(C)c1ccc(C2Nc3cccc4cccc(c34)N2)cc1,12,7,-1,1,4,38*,7
Cc1ccc(-n2c(SCC(=O)C(C)(C)C)nnc2-c2cccc(C)c2)cc1,x,x,x,x,1,0,x
CCN(C(=O)COC(=O)/C=C/c1cnc2ccccc2n1)C1CCS(=O)(=O)C1 (centres undefined),-2,-2,-2,0,-11,28*,-1
CN(c1ccccc1)S(=O)(=O)c1cccc(NC(=O)CSc2ncn[nH]2)c1,-1,0,2,-4,4,18*,0
COc1ccc(NC(=O)n2ncc3c(C)cccc32)cc1OC,10,7,-4,-1,1,17*,-2
CC(=O)N1CCN(C(=O)CCc2nnc(CCCCc3ccccc3)o2)CC1,-3,-3,-7,-5,-2,-6,x
CC(C)NC(=O)c1ccc(N2CCOCC2)nc1,2,1,1,-4,-2,19*,-4
Cc1c(Cl)cccc1NC(=O)CNC(=O)C1CC(=O)N(C2CCCC2)C1 (centres undefined),x,x,0,-4,5,21*,0
CCN(C(=O)CSc1nnc(-c2ccc(C)cc2)n1N)c1c(N)n(Cc2ccccc2)c(=O)[nH]c1=O,x,x,x,-1,-1,-6,x
O=c1[nH]c2ccccc2c2nc3ccccn3c12,3,-1,1,10,-3,1,x
COc1ccc2nc(C)cc(SCC(=O)N/N=C/c3ccc(O)cc3O)c2c1,-4,-2,13,-3,17,-6,x
CN(C)/C=C(\C(=O)c1ccc(Cl)cc1)c1nnnn1-c1ccc(Cl)cc1,-2,2,-3,-2,0,18*,-5
O=C(CS(=O)(=O)c1ccccc1)Nc1nnc(Cc2ccccc2)s1,4,7,-2,-5,11,7,x
CC(CC(=O)N1CCN(S(=O)(=O)c2ccc(Cl)cc2)CC1)n1cncn1 (centres undefined),-4,-2,-2,-2,-2,18*,-4
CCN(CC)c1ccc(N)cc1S(=O)(=O)Nc1ccc(OC)cc1,2,5,3,-1,7,4,x
Cc1cc(C)cc(C(=O)N/N=C/c2ccoc2)c1,1,3,-4,-5,0,-6,x
CN(C(=O)CSc1nc2sc3c(c2c(=O)n1C)CCC3)C1CCS(=O)(=O)C1 (centres undefined),-1,x,-1,12,-1,19*,0
